# In article PMC11062922 (Nature Chemical Biology, 2023):
# Read-outs that look alike come from different tables or passages of the source.
# Legend:
# [1] = test system: GSK3A; set-up: species or system human, MV4-11 + K-562 + COLO205 + SK-N-BE2 + OVCAR-8; details: compound concentrations:0.3nM, 1nM, 3nM, 10nM, 30nM, 100nM, 300nM, 1000nM,R2:0.98330827393916598,slope:1.45562792091779,EC50 Standard Error, by the legend:Standard error of the EC50 estimation as provided by the drc package.
# [2] = test system: GSK3B; set-up: species or system human, MV4-11 + K-562 + COLO205 + SK-N-BE2 + OVCAR-8; details: compound concentrations:0.3nM, 1nM, 3nM, 10nM, 30nM, 100nM, 300nM, 1000nM,R2:0.96555674920545798,slope:0.96794765422259599,EC50 Standard Error, by the legend:Standard error of the EC50 estimation as provided by the drc package.
# [3] = test system: LATS1; set-up: species or system human, MV4-11 + K-562 + COLO205 + SK-N-BE2 + OVCAR-8; details: compound concentrations:0.3nM, 1nM, 3nM, 10nM, 30nM, 100nM, 300nM, 1000nM,R2:0.97889671835051595,slope:1.6751561590983699,EC50 Standard Error, by the legend:Standard error of the EC50 estimation as provided by the drc package.
# [4] = test system: PKN1; set-up: species or system human, MV4-11 + K-562 + COLO205 + SK-N-BE2 + OVCAR-8; details: compound concentrations:0.3nM, 1nM, 3nM, 10nM, 30nM, 100nM, 300nM, 1000nM,R2:0.97867991540409105,slope:0.79419686113227705,EC50 Standard Error, by the legend:Standard error of the EC50 estimation as provided by the drc package.
# [5] = test system: PRKX; set-up: species or system human, MV4-11 + K-562 + COLO205 + SK-N-BE2 + OVCAR-8; details: compound concentrations:0.3nM, 1nM, 3nM, 10nM, 30nM, 100nM, 300nM, 1000nM,R2:0.94127289372754697,slope:1.4629649923763099,EC50 Standard Error, by the legend:Standard error of the EC50 estimation as provided by the drc package.
# [6] = test system: PDXK; set-up: species or system human, MV4-11 + K-562 + COLO205 + SK-N-BE2 + OVCAR-8; details: read-out: apparent Kd, compound concentrations: 100 nM and 1000 nM (sheet 'Samples'), n = 1
# [7] = test system: CDK1_CycB1; details: Highest Assay Concentration (M): 9.9999999999999995E-7
# [8] = test system: CK2alpha1; details: Highest Assay Concentration (M): 9.9999999999999995E-7
# [9] = test system: CK2alpha2; details: Highest Assay Concentration (M): 9.9999999999999995E-7
# [10] = test system: BMPR1B; set-up: species or system human, MV4-11 + K-562 + COLO205 + SK-N-BE2 + OVCAR-8; details: read-out: apparent Kd; compound concentrations:100 nM and 1000 nM (sheet 'Samples'); n = 1
# [11] = test system: WEE1; set-up: species or system human, MV4-11 + K-562 + COLO205 + SK-N-BE2 + OVCAR-8; details: read-out: apparent Kd; compound concentrations:100 nM and 1000 nM (sheet 'Samples'); n = 1
# [12] = test system: ADCK3; set-up: species or system human, MV4-11 + K-562 + COLO205 + SK-N-BE2 + OVCAR-8; details: read-out: apparent Kd, n = 1
# [13] = test system: ACOX1; set-up: species or system human, MV4-11 + K-562 + COLO205 + SK-N-BE2 + OVCAR-8; details: read-out: apparent Kd, compound concentrations: 100 nM and 1000 nM (sheet 'Samples'), n = 1
# [14] = test system: CDK13; set-up: species or system human, MV4-11 + K-562 + COLO205 + SK-N-BE2 + OVCAR-8; details: read-out: apparent Kd, compound concentrations: 100 nM and 1000 nM (sheet 'Samples'), n = 1
# [15] = test system: CAMK2B; set-up: species or system human, MV4-11 + K-562 + COLO205 + SK-N-BE2 + OVCAR-8; details: read-out: apparent Kd, compound concentrations: 100 nM and 1000 nM (sheet 'Samples'), n = 1
# [16] = test system: PI4KB; set-up: species or system human, MV4-11 + K-562 + COLO205 + SK-N-BE2 + OVCAR-8; details: read-out: apparent Kd, n = 1
# [17] = test system: CLK2; set-up: species or system human, MV4-11 + K-562 + COLO205 + SK-N-BE2 + OVCAR-8; details: read-out: apparent Kd, compound concentrations: 100 nM and 1000 nM (sheet 'Samples'), n = 1
# [18] = test system: ILK; set-up: species or system human, MV4-11 + K-562 + COLO205 + SK-N-BE2 + OVCAR-8; details: read-out: apparent Kd, n = 1
# [19] = test system: PIK3CB; set-up: species or system human, MV4-11 + K-562 + COLO205 + SK-N-BE2 + OVCAR-8; details: read-out: apparent Kd, compound concentrations: 100 nM and 1000 nM (sheet 'Samples'), n = 1
# [20] = test system: RIPK3; set-up: species or system human, MV4-11 + K-562 + COLO205 + SK-N-BE2 + OVCAR-8; details: read-out: apparent Kd; compound concentrations: 100 nM and 1000 nM (sheet 'Samples'), CATDS: 1.26623913156397E-2; n = 1
# [21] = compound concentrations:100 nM and 1000 nM (sheet 'Samples')
# 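For EC50 in this document: competition pulldown with Kinobeads ε in cell lysates, inhibitor preincubated 45 min at 4 °C, bound kinases quantified by LC–MS/MS against DMSO control.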
# 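For Kd in this document: competition pulldown with Kinobeads ε in cell lysates, inhibitor preincubated 45 min at 4 °C, bound kinases quantified by LC–MS/MS against DMSO control.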
smiles,measurement,setting,value
CCn1c(-c2nonc2N)nc2c(C#CC(C)(C)O)nc(OCCNC)cc21.Cl [GSK949675A],EC50,[1],167 nM
same,Kd,[1]; read-out: apparent Kd,104 nM
same,EC50,[2],322 nM
same,Kd,[2]; read-out: apparent Kd,171 nM
same,EC50,[3],238 nM
same,Kd,[3]; read-out: apparent Kd,238 nM
same,EC50,[4],4240 nM
same,Kd,[4]; read-out: apparent Kd,4230 nM
same,EC50,[5],221 nM
same,Kd,[5]; read-out: apparent Kd,221 nM
CN(c1ccc(NC(=O)N2CCN(CCCN3CCOCC3)CC2)cc1)c1ccnc(Nc2ccc(CS(C)(=O)=O)cc2)n1.Cl [GW830899A],potency estimated from few doses,[6]; CATDS: 3.03985195702474E-2,617 nM
COc1cc(Nc2ncc3c(C)nc(-c4cc5ccccc5[nH]4)n3n2)cc(OC)c1OC [GW869516X],IC50,[7],1.97e-06 M
same,IC50,[8],8.51e-08 M
same,IC50,[9],3.37e-08 M
CNC(=O)c1ccccc1Nc1nc(Nc2ccc(N3CCOCC3)cc2)ncc1Cl.Cl [GSK1576028A],potency estimated from few doses,[10],429 nM
same,potency estimated from few doses,[11],20.5 nM
COC(=O)c1cccc(NC(=O)NC2CCN(c3ccnc(Nc4cc(OC)c(OC)c(OC)c4)n3)C2)c1 (centres unmarked) [GSK1379767A],potency estimated from few doses,"[12]; compound concentrations: 100 nM and 1000 nM (sheet 'Samples'), CATDS: 9.7786771136585404E-2",1860 nM
CCN(CC)Cc1ccc(Nc2nccc(-c3cnn4ncccc34)n2)cc1 [GW780056X],potency estimated from few doses,[13]; CATDS: 2.3991726091544201E-2,753 nM
same,potency estimated from few doses,[14]; CATDS: 1.9982527917222499E-2,1330 nM
same,potency estimated from few doses,[6]; CATDS: 2.0244692732670499E-2,1270 nM
Cc1ccccc1C1=C(c2cn(C)c3ccccc23)C(=O)NC1=O [RO0317612-000],potency estimated from few doses,[13]; CATDS: 0.16885310198044201,761 nM
same,potency estimated from few doses,[15]; CATDS: 0.21692870054448801,479 nM
same,potency estimated from few doses,[6]; CATDS: 0.20460809182567499,529 nM
CCn1c(-c2nonc2N)nc2c(C#CC(C)(C)O)nc(O[C@@H](CN)c3ccccc3)cc21.O=C(O)C(F)(F)F [GSK1007102B],potency estimated from few doses,[12]; [21],1060 nM
Cc1cccc(Nc2nc(N[C@H]3CCNC3)ncc2C(N)=O)c1.Cl [GSK2197149A],potency estimated from few doses,[16]; [21],892 nM
CNCc1ccc(-c2cc(-c3nc(-c4ccc(S(=O)(=O)C(C)C)cc4)cnc3N)on2)cc1 [VE-822],potency estimated from few doses,[10],868 nM
c1ccc(-c2n[nH]cc2Nc2ccnc3ccccc23)nc1 [GW694077X],potency estimated from few doses,[17]; CATDS: 3.5523964233137598E-2,477 nM
COc1cc[nH]c1/C=C1\C(=O)Nc2ccc(F)c(C#CC3(O)CCNCC3)c21.Cl [RO0282986-001],potency estimated from few doses,[15]; CATDS: 2.6528417916085501E-2,123 nM
same,potency estimated from few doses,[17]; CATDS: 1.56056735722173E-2,360 nM
CCn1c(-c2cccnc2O)nc2cnccc21 [SB-736715],potency estimated from few doses,"[18]; compound concentrations: 100 nM and 1000 nM (sheet 'Samples'), CATDS: 1.2476704483333699E-2",1980 nM
same,potency estimated from few doses,[19]; CATDS: 1.6268370150171501E-2,1100 nM
same,potency estimated from few doses,[20],1900 nM
CS(=O)(=O)Nc1cccc(-c2ccc3c(NC(=O)C4CC4)n[nH]c3c2)c1 [SB-742864],potency estimated from few doses,"[12]; compound concentrations: 100 nM and 1000 nM (sheet 'Samples'), CATDS: 0.16822822033669799",659 nM
O=C1N=C(NCCCc2ccccc2)S/C1=C\c1ccc2ncccc2c1 [RO4493941-000],potency estimated from few doses,"[12]; compound concentrations: 100 nM and 1000 nM (sheet 'Samples'), CATDS: 7.1008465963160003E-2",940 nM
O=C(O)C(F)(F)F.O=c1[nH]ccc2nc(N[C@@H]3CCNC3)nc(Nc3ccc4c(c3)S(=O)(=O)CC4)c12 [GSK2181306A],potency estimated from few doses,"[18]; compound concentrations: 100 nM and 1000 nM (sheet 'Samples'), CATDS: 7.7202242880441098E-3",2320 nM
CNCC#Cc1c(F)ccc2c1/C(=C/c1[nH]ccc1OC)C(=O)N2.Cl [RO0281601-001],potency estimated from few doses,[13]; CATDS: 2.54235943095352E-2,1140 nM
CCC(CC)(CC)n1cnc2c(N)ncnc21 [SKF-97620],potency estimated from few doses,"[16]; compound concentrations: 100 nM and 1000 nM (sheet 'Samples'), CATDS: 7.0031928225578105E-2",170 nM
same,potency estimated from few doses,[19]; CATDS: 4.8769305637968503E-2,337 nM
Nc1nc(-c2ccc3c(N)n[nH]c3c2)cc(N2CCCC(NC(=O)c3ccccc3)C2)n1 (centres unmarked) [GSK2286775B],potency estimated from few doses,[18]; [21],1790 nM
NS(=O)(=O)c1ccc(NC=C2C(=O)Nc3ccc4ncsc4c32)cc1 [GW589933X],potency estimated from few doses,[14]; CATDS: 1.7118564959648301E-2,1700 nM
Cn1cc(C2=C(c3c(S(C)=O)n(C)c4ccccc34)C(=O)NC2=O)c2ccccc21 (centres unmarked) [RO0317379-000],potency estimated from few doses,[6]; CATDS: 0.122248811016512,1030 nM
